A selection: hits, their analogues and other compounds. The true share with any hit is near 2.6%.
LGR2 inh: blocks bursicon-induced cAMP signaling via Drosophila LGR2. HEK293 LGR2, CRE-luciferase, bursicon-stimulated, 4 h. inhibition, % at 9.99 µM. hit rate 0.35% among 380,000. AID 720647;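 active = drop in luminescence signal, shown as inhibition above about 50% in the replicate tests, limit read from the data, passing the limit was not always enough; inconclusive = probably only some replicates passing the limit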;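 note: agonist challenge used bursicon conditioned medium at about half maximal strength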
LMP1 NFkB inh: inhibitors of Epstein-Barr LMP1-induced NF-kappaB reporter; LMP1-induced NF-kappaB luciferase reporter cells, luminescence; inhibition, % at 12.5 µM; hit rate 0.69% among 350,000; in the data active = inhibition above about 41%; inconclusive = no clear call, values can overlap the other calls;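 note: 0% = neutral control wells and 100% = reference inhibitor control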
TROY NFkB inh: inhibitors of TROY-dependent NF-kB signaling | AID 1347056 | hit rate 0.98% among 360,000 | Q293 LMP1-TROYcd NF-kB luciferase reporter, 4 h | inhibition, % at 10 µM;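 active = compounds whose plate-normalised and pattern-corrected inhibition of the luciferase reporter signal at the single screening dose is 50% or more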
HSP90 inh: blocks HSP90-mediated luciferase refolding in reticulocyte lysate | inhibition, % at 5.6 µM | Rabbit reticulocyte lysate, luciferase refolding luminescence, 3 h | hit rate 0.91% among 290,000;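 active = inhibition above the screen-wide mean plus 3 SD, computed separately per campaign, cut at about 16% in these data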;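 note: 0% = DMSO wells and 100% = 60 µM geldanamycin wells; inhibitors lower the luminescence because luciferase stays unfolded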
aDG glyco act: alpha-DG glycosylation activation; activation, % at 10 µM; AID 624168; Pro5-aDG cells, alpha-DG glycosylation AlphaScreen (IIH6); 0% Pro5, 100% B10-LARGE cell signal; hit rate 0.22% among 360,000;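 active = activation of at least 8% versus controls, or a plate z-score of at least 8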;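 note: Pro5 are CHO cells carrying HIG-tagged alpha-DG that lacks glycosylation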
TWEAK-Fn14 inh: blocks TWEAK-Fn14 interaction in a reporter cell assay. TWEAK-stimulated Fn14 reporter cells, luciferase luminescence, 8 h. inhibition, % at 10 µM. hit rate 2% among 360,000. AID 1159606; in the data active = inhibition above about 50%
* = called active by the depositor; ? = inconclusive; . = no result given.

SMILES	LGR2 inh	LMP1 NFkB inh	TROY NFkB inh	HSP90 inh	aDG glyco act	TWEAK-Fn14 inh
O=C(c1ccc(Cl)nc1)N1CCc2ccccc2C1	11	-4	.	3	0	79*
CCCNC(=O)C[C@@H]1CC[C@@H]2[C@H](COC[C@@H](O)CN2C(=O)c2ccc(F)cc2)O1	-19	.	.	.	.	.
CCCCCc1ccc(-c2ccc(/C=C/C(=O)O)cc2)nc1	-2	43*	-31	14	1	60*
COc1ccccc1CCn1cnc(-c2ccccc2)c1CC(C)C	52*	.	.	.	.	.
Cc1ccc(NS(=O)(=O)c2cc(NC(=O)c3ccc4c(c3)NC(=O)CS4)ccc2Cl)c(C)c1	3	7	49	5	1	66*
C[C@@H]1CCCCO[C@@H](CN(C)C(=O)Nc2ccc(C(F)(F)F)cc2)[C@H](C)CN([C@@H](C)CO)C(=O)c2cc(NC(=O)NC3CCCCC3)ccc2O1	2	.	.	.	.	.
COc1ccc(Nc2nc(-c3sc(NC(C)=O)nc3C)cs2)cc1	.	.	.	0	.	.
NC(=O)CC(NC(=O)c1ccccc1)c1ccc(N2CCC(Cc3ccccc3)CC2)c([N+](=O)[O-])c1 (configuration not stated)	-11	18	55*	5	1	43
O=C(NCc1ccncc1)C(=O)Nc1nc(C23CC4CC(CC(C4)C2)C3)cs1	44	6	57*	0	0	76*
CC=Cc1ccc2n(c1=O)C[C@H]1[C@H](CO)[C@@H](C(=O)NCC(F)(F)F)N(CCC)[C@@H]21 (mixture of isomers)	-3	.	.	.	.	.
Cc1noc(C)c1S(=O)(=O)Nc1ccc2c(c1)CC(=O)N([C@@H](C)CO)C[C@@H](C)[C@H](CN(C)S(=O)(=O)c1c(C)noc1C)O2	-1	.	.	.	.	.
Cc1ccc(C(C(=O)NC2CCCCC2)N(Cc2cccnc2)C(=O)c2csnn2)cc1 (configuration not stated)	-5	-13	11	1	0	92*
C[C@@H]1CN([C@@H](C)CO)S(=O)(=O)c2ccc(C#C[C@@H](C)O)cc2O[C@@H]1CN(C)C(=O)C1CCC1	-6	.	.	.	.	.
NC(=O)c1ccsc1NC(=O)COC(=O)Cc1cccc2ccccc12	.	21	61*	8	2	55*
CNC(=O)CN(Cc1ccccc1)S(=O)(=O)c1ccccc1	.	8	-8	-1	0	-13
Nc1ccc(Oc2cccc(Oc3ccc(N)cc3)c2)cc1	-15	37	60*	-2	0	82*
Cc1cc(=O)n2c3ccccc3n(CC(O)CN3CCN(Cc4ccccc4)CC3)c2c1C#N (configuration not stated)	-3	5	-1	0	0	11
Nc1ccc(-c2nnn(Cc3ccccc3)n2)cc1	-61	-10	-38	.	0	65*
COc1ccc(Cc2nnc(NC(=O)c3c(-c4ccccc4)noc3C)s2)cc1	.	53*	6	0	0	-36
O=C(OCC12CC3CC(CC(C3)C1)C2)c1ccc(NCc2cc(O)ccc2O)cc1	6	4	-6	.	-1	103*
Cc1ccc2[nH]c3c(=O)n(CCc4cnc[nH]4)cnc3c2c1	.	1	53*	0	0	15
Cc1ccc(NC(=O)c2cccnc2)cc1S(=O)(=O)N(C)C	-5	-3	-18	1	0	-5
COC(=O)c1c(-c2cccc3ccccc23)csc1NC(=O)Cc1ccc(OC)c(OC)c1	.	2	40	10	0	75*
CO[C@H]1CN(C)C(=O)c2ccc(NC(=O)c3cc(C)on3)cc2OC[C@@H](C)N(C(=O)C2CC2)C[C@@H]1C	-6	.	.	.	.	.
O=C(Nc1sc2c(c1C(=O)O)CCCCC2)c1ccco1	.	4	1	8	0	56*
SMILES	LGR2 inh	LMP1 NFkB inh	TROY NFkB inh	HSP90 inh	aDG glyco act	TWEAK-Fn14 inh
NC(=O)N/N=C/c1ccc(N2CCOCC2)s1	-2	48*	18	3	0	-4
Cc1cc(CSc2ccccc2)ccc1NC(=O)c1ccc(CN2CCOCC2)cc1	6	35	24	-3	1	52*
O=C(c1ccsc1)N1CCCC(N2CCN(c3ccccc3F)CC2)C1 (configuration not stated)	0	-2	-9	4	0	95*
C/C(=N\NC(=S)NC1CCCCC1)c1ccccc1	-7	-2	54*	-4	3	47
N#C[C@@H]1[C@H](c2ccc(C3=CCCC3)cc2)[C@@H](CO)N1C(=O)NC1CCCCC1	10	.	.	.	.	.
COc1ccccc1CN(C)C[C@@H]1OCc2cn(nn2)CCCC(=O)N([C@@H](C)CO)C[C@@H]1C	6	.	.	.	.	.
COc1ccc(NC(=S)NCc2cccs2)cc1	-20	57*	1	3	0	-6
c1ccc2cc(CCO[C@H]3CCCCO3)ncc2c1	55*	26	10	.	0	66*
COc1ccc(NS(=O)(=O)c2ccc3nc(COc4cccc5ccccc45)[nH]c3c2)cc1	-79	-5	38	1	0	59*
CCOC(=O)C1CCN(c2c(Nc3ccc4c(c3)OCCO4)c(=O)c2=O)CC1	-17	6	63*	12	0	81*
O=C1c2ccccc2C(=O)C1c1ccc2ccccc2n1	.	32	49	0	0	95*
COc1ccc(CNC(=O)C[C@H]2C=C[C@H](NC(=O)Nc3ccc4c(c3)OCO4)[C@H](CO)O2)cc1	4	.	.	.	.	.
COc1cccc(/C=N/Nc2ncnc3c2ncn3Cc2ccccc2)c1O	10	78*	7	-5	2	10
C[C@@H]1CN([C@@H](C)CO)S(=O)(=O)c2ccc(C#Cc3ccc(F)cc3)cc2O[C@@H]1CN(C)S(=O)(=O)c1ccc(F)cc1	15	.	.	.	.	.
COC(=O)c1c(-c2ccc(Br)cc2)csc1NC(=O)Cc1ccc(OC)c(OC)c1	-4	19	-18	3	0	32
N#CNC(=Nc1cccc(F)c1)SCc1ccccc1F	1	-4	59*	-3	1	0
CCOC(=O)C(=Cc1ccc(OCc2ccc([N+](=O)[O-])cc2)c(OC)c1)C(=O)OCC	.	-7	30	1	-1	58*
O=C(N[C@@H]1CC[C@@H](CCn2cc(-c3ccccc3)nn2)O[C@H]1CO)c1ccccc1F	7	.	.	.	.	.
CCOc1ccccc1OCCCC(=O)N1CCN(S(=O)(=O)c2ccc(Cl)cc2)CC1	-3	70*	4	.	0	0
CC(C)N(CC(=O)Nc1ccc(Cl)cc1C(F)(F)F)C(=O)CCl	3	-21	-5	-1	0	63*
CO[C@@H]1CN(C)C(=O)c2cc(NC(=O)C3CC3)ccc2OC[C@@H](C)N(C(=O)c2cccnc2)C[C@@H]1C	1	.	.	.	.	.
